Sampled rows, rich in hits. Any-hit rate of the full collection: about 14%.
Pf growth 96h – Primary qHTS for delayed death inhibitors of the malarial parasite plastid, 96 hour incubation. P. falciparum luciferase reporter growth, 96 h. Potency, µM (doses to about 28.7 µM), without a hit: at the highest dose activity change, negative = inhibition, actives largely listed as inhibitors. actives 6.9% (n = 320,000); also: potency is read from the fitted curve at half-maximal effect
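Compounds incubated with erythrocytes infected by luciferase-expressing P. falciparum (2% hematocrit, 0.05% parasitemia final) for 96 hours, 37 C in 5% CO2. Growth inhibition scored as decreased luciferase luminescence.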
HCMV antiviral – qHTS Assay for inhibitors of the human cytomegalovirus (HCMV) | actives 4.5% (n = 410,000) | activity change, negative = inhibition, % at 57.5 µM | HFF cells, HCMV-luciferase reporter, 72 h; hits give low values; in the data active = activity change below about -60%; inconclusive = no clear call, values can overlap the other calls; inactive = above about -39%
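Screen run at 2 compound doses on HFFs infected with reporter HCMV, MOI 1 PFU/cell. Luciferase activity from cell lysates at 72 h post infection gave inhibition relative to buffer-only and Salinomycin wells.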
Pf growth 48h – Primary qHTS for delayed death inhibitors of the malarial parasite plastid, 48 hour incubation; AID 504832, 2011; P. falciparum luciferase growth in erythrocytes, 48 h; Potency, µM (titrated, usually from 28.7 µM), without a hit: top-dose activity change, negative = inhibition, most hits filed as inhibitors; actives 5.9% (n = 310,000); also: potency is read from the fitted curve at half-maximal effect
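Here the parasites carry a stable luciferase gene and grow inside erythrocytes in Albumax-based RPMI medium with compound for one erythrocytic cycle. Activity is scored as loss of luminescent signal.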
Sm TGR block – qHTS Assay for the Inhibitors of Schistosoma Mansoni Peroxiredoxins. Schistosoma mansoni thioredoxin glutathione reductase (TGR), Q962Y6. purified TGR, DTNB reduction, TNB absorbance 405 nm. Potency, µM (highest dose often 114 µM), for the others: top-dose activity change, negative = inhibition, most hits filed as inhibitors. actives 3% (n = 360,000). AID 485364, 2010; also: potency is read from the fitted curve at half-maximal effect; nearly all actives have a fitted effect of over 60% in size
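TGR 20 nM + NADPH 100 uM (dispensed conc.), cpd preinc 15 min RT; start with NADPH (500 uM addition) then DTNB (15 mM addition). Kinetic TNB absorbance, 405 nm filter. Four-parameter Hill fit across titration.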
FBPA Giardia inh – qHTS Assay for Inhibitors of Fructose-1,6-bisphosphate Aldolase from Giardia Lamblia; A8B2U2; purified Giardia FBPA; Potency, µM (doses to about 59.6 µM), without a hit: top-dose activity, negative = inhibition, most hits filed as inhibitors; actives 0.71% (n = 290,000); also: potency is read from the fitted curve at half-maximal effect; nearly all actives have a fitted effect of over 55% in size
Target sequence (A8B2U2 whole entry, looked up): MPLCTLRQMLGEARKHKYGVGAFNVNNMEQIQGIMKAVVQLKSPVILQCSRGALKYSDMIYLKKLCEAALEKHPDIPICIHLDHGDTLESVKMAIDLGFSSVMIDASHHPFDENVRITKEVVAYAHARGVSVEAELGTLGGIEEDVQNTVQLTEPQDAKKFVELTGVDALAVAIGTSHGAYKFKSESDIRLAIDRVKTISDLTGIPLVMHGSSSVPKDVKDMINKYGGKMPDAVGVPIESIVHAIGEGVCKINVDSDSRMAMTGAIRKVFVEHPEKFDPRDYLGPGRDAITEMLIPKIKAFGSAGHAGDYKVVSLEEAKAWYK
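40 nM FBPA preincubated 10 min at RT with compound (up to 57.5 uM final), then substrate plus GAPDH/TPI/NAD/arsenate coupling and diaphorase/resazurin added. Fluorescence read after 20 min at RT, 525/598 nm.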
Starred values were filed as active, the others as inactive; [ ] = dose if it differs, or a comment. Unless noted, calls follow the shape of the dose curve; as a rule, active = well fitted curve in the direction sought with a large enough effect; inconclusive = small, poorly fitted or top-dose-only effect, or another doubt; inactive = no such curve, though single readings can be large; an effect the other way counts as inactive or inconclusive. % is scaled to controls: 0 for no effect and ±100 for the full control effect.

For Cc1ccc(S(=O)(=O)N2CC3(O)CN(C(=O)OC(C)C)N(C(=O)OC(C)C)CC3(OC(=O)Nc3cccs3)C2)cc1 (stereo not drawn) the results were HCMV antiviral 14.
Screening Cc1ccc(OCCn2cnc3c2c(=O)n(C)c(=O)n3C)cc1 returned Pf growth 96h -11%, HCMV antiviral -76*, Pf growth 48h -5%, Sm TGR block 4% and FBPA Giardia inh 1%.
For O=S(=O)(c1ccc(F)cc1)N1CCC(n2c(C(F)(F)F)nc3cccnc32)CC1 the results were HCMV antiviral -12 and Sm TGR block 1%.
Screening CCOc1ccc(NCc2cccn2-c2nnc(N3CCC(C(=O)NCCCN4CCCCC4CC)CC3)s2)cc1 (stereo not drawn) returned Pf growth 96h inconclusive, HCMV antiviral inconclusive, Pf growth 48h inconclusive, Sm TGR block 0% and FBPA Giardia inh -1%.
CN1C(=O)/C(=C/c2ccc(Cl)s2)C(=O)NC1=S was read as Pf growth 96h -24%, HCMV antiviral -25, Pf growth 48h 8%, Sm TGR block 7.9µM* and FBPA Giardia inh 2%.
`Cc1nc(/N=C(\N)NC(=O)c2ccccc2)nc2ccccc12` gave Pf growth 96h 2%, HCMV antiviral 41, Pf growth 48h 17%, Sm TGR block -18% and FBPA Giardia inh -2%.
`O=c1[nH]c(CN(CCO)CCO)nc2c1C1(CCCCC1)Cc1ccccc1-2` gave Pf growth 96h 42%, HCMV antiviral -31, Pf growth 48h -12%, Sm TGR block inconclusive and FBPA Giardia inh -3%.
For Cc1nc2c(-c3ccc(F)cc3)c(C)nn2c(C)c1CCC(=O)Nc1ccccc1F the results were Pf growth 96h 9.3µM*, HCMV antiviral -24, Pf growth 48h inconclusive, Sm TGR block 9% and FBPA Giardia inh 0%.
For CN(C)c1ccc(CN(Cc2ccco2)C(=O)COc2ccc(F)cc2)cc1 the results were HCMV antiviral -26 and Sm TGR block 3%.
`COc1cc2c(cc1OC)CN(C(=O)c1cccs1)CC2` gave Pf growth 96h -22%, HCMV antiviral -8, Pf growth 48h 0.66µM*, Sm TGR block 2% and FBPA Giardia inh -8%.
Cc1ccc(-c2nnn(CC(=O)N(Cc3cccs3)C(C(=O)NC3CCCC3)c3ccncc3)n2)cc1 (stereo not drawn) was read as Pf growth 96h inconclusive, HCMV antiviral inconclusive, Pf growth 48h 5.9µM*, Sm TGR block -33% and FBPA Giardia inh -15%.
For Cc1cc(C)nc(SCC(CSc2nc(C)cc(C)n2)C(=O)O)n1 the results were Pf growth 96h 51%, HCMV antiviral -13, Pf growth 48h 6%, Sm TGR block 0% and FBPA Giardia inh 2%.
Cc1cccnc1CN1CCN(C(=O)c2cc(COc3ccc4ncccc4c3)on2)CC1 was read as Pf growth 96h inconclusive, HCMV antiviral -83*, Pf growth 48h 8%, Sm TGR block -2% and FBPA Giardia inh 0%.
O=C(c1cc2ccc3cccnc3c2[nH]1)N1CCN(c2cccc(C(F)(F)F)c2)CC1 was read as HCMV antiviral -7 and Sm TGR block 12%.
For CC(=O)c1cccc(CN2CCC(C(=O)Nc3ccc(-c4cccc(C)c4)cc3)CC2)c1 the results were Pf growth 96h -29%, HCMV antiviral -36, Pf growth 48h 4.1µM*, Sm TGR block 7% and FBPA Giardia inh 16%.
Screening Cc1ccc[n+](C(C)C(=O)c2ccc(-c3ccccc3)cc2)c1 (stereo not drawn) returned Pf growth 96h inconclusive, HCMV antiviral -98*, Pf growth 48h inconclusive, Sm TGR block 0% and FBPA Giardia inh -3%.
Cc1ccc(N/N=C(\C#N)C(N)=S)cc1C was read as Pf growth 96h -19%[5.75 µM], HCMV antiviral -14, Pf growth 48h 25%[5.75 µM], Sm TGR block -11% and FBPA Giardia inh inconclusive.
`CC(C)Sc1nc2c(c(=O)[nH]c(=O)n2C)n1Cc1ccccc1` gave Pf growth 96h 0%, HCMV antiviral 19, Pf growth 48h -5%, Sm TGR block -14% and FBPA Giardia inh -4%.
Screening CC1Cc2nc(SCC(=O)N3CCN(c4ccccc4)CC3)n(CCc3ccccc3)c(=O)c2S1 (stereo not drawn) returned Pf growth 96h inconclusive, HCMV antiviral inconclusive, Pf growth 48h 9.3µM*, Sm TGR block -8% and FBPA Giardia inh -2%.
COC(=O)c1sccc1NC(=O)Nc1ccc(F)cc1F was read as Pf growth 96h 12µM*, HCMV antiviral 4, Pf growth 48h -2%, Sm TGR block -2% and FBPA Giardia inh -6%.
Screening CCCCC(=O)Nc1ccc(C(=O)Nc2ccc(OC)cc2[N+](=O)[O-])cc1 returned Pf growth 96h 3.7µM*, HCMV antiviral -31, Pf growth 48h -22%, Sm TGR block 2% and FBPA Giardia inh 6%.

High-throughput results (PubChem BioAssay)
